# Source: PubChem BioAssay (NCATS)
# Inconclusive results are not listed. A call without a number means that no potency is given here. Calls of active or inactive are those of the source. The call rests on the fitted dose curve; in most records, active means well fitted curve in the direction sought with a large enough effect; inconclusive means small, poorly fitted or top-dose-only effect, or another doubt; inactive means no such curve, though single readings can be large; an effect the other way counts as inactive or inconclusive.
# Target: Calcium and integrin-binding protein 1 (Homo sapiens) (UniProt Q99828)
# Sequence (Q99828 whole entry, looked up): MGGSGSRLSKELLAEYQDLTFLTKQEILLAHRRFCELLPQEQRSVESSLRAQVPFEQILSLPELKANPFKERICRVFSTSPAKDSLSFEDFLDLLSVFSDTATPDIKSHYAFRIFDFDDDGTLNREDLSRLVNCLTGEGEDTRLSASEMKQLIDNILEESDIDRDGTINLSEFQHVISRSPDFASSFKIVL
# Assay: Primary qHTS for Identification of Calcium Integrin Binding Protein 1 (CIB1) Competitor (AID 1508620);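 further: GST tagged CIB1 binding a fluorescein labelled alphaIIb integrin peptide tracer; top concentration of the series differs between compounds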
# Conditions: CIB1-GST / FITC-alphaIIb peptide fluorescence polarization; series mostly up to 57.7 µM
# In short: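 CIB1-GST (1 uM final) and compound incubated 15 min at room temperature before adding FITC-alphaIIb peptide tracer (100 nM final). Competition for binding read by fluorescence polarization (ex 480, em 540) after another 15 min at room temperature.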
row,SMILES,Potency
1,CN1[C@@H]2CCC[C@@H]1CC(NC(=O)c1nn(C)c3ccccc13)C2 (stereo not given in full),inactive
2,CNC1CCC(N(Cc2cccc(-c3ccncc3)c2)C(=O)c2sc3c(F)ccc(F)c3c2Cl)CC1 (stereo not given),inactive
3,CO[C@H]1C[C@@H]2CC[C@@H](C)[C@@](O)(O2)C(=O)C(=O)N2CCCC[C@@H]2C(=O)O[C@H]([C@@H](C)C[C@@H]2CC[C@H](O)[C@H](OC)C2)CC(=O)[C@H](C)C=C(C)[C@@H](O)[C@@H](OC)C(=O)[C@H](C)C[C@H](C)C=CC=CC=C1C,inactive

# System: not listed separately
# Assay: Primary qHTS for small molecule stabilizers of the endoplasmic reticulum resident proteome: Secreted ER Calcium Modulated Protein (SERCaMP) assay (AID 1508630)
# Conditions: SH-SY5Y GLuc-SERCaMP (Gaussia luciferase released on ER calcium loss) secretion, thapsigargin, luminescence; series mostly up to 38.4 µM
# In short: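 GLuc-SERCaMP-expressing SH-SY5Y cells, pretreated 16 h with compound, are challenged with thapsigargin to empty ER calcium stores; after 4 h, coelenterazine is added directly to the medium and luminescence is imaged.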
row,SMILES,Potency
1,CCOC1OC(=O)C[C@H]1NC(=O)[C@@H]1CCCN1C(=O)[C@@H](NC(=O)c1ccc(N)c(Cl)c1)C(C)(C)C (stereo not given in full),inactive
2,CO[C@@H](C(=O)N1Cc2[nH]nc(NC(=O)c3ccc(N4CCN(C)CC4)cc3)c2C1)c1ccccc1,inactive
3,COc1ccc(-c2oc3c(CC=C(C)C)c(OC4O[C@H](CO)[C@@H](O)[C@H](O)[C@@H]4O)cc(O)c3c(=O)c2OC2O[C@@H](C)[C@H](O)[C@@H](O)[C@@H]2O)cc1 (stereo not given in full),inactive
4,CCC(=O)O[C@]1(C(=O)CO)CC[C@H]2[C@@H]3CCC4=CC(=O)CC[C@]4(C)[C@@H]3CC[C@@]21C,inactive
5,CC(C)n1cnc2c(NCCCCCCNC(=O)OC(C)(C)C)nc(NCCO)nc21,inactive
6,CC=C(C)C(=O)O[C@H]1C(C)=C[C@]23C(=O)[C@@H](C=C(CO)[C@@H](O)[C@]12O)[C@H]1[C@@H](C[C@H]3C)C1(C)C,inactive
7,C[C@]12CC[C@@H]3c4ccc(O)cc4CC[C@H]3[C@H]1C[C@@H](O)[C@H]2O,inactive
8,CC=CC(=O)N(CC)c1ccccc1C,inactive
9,C[C@H]1[C@H](NC(=O)C(=NOC(C)(C)C(=O)O)c2csc(N)n2)C(=O)N1S(=O)(=O)O,inactive
10,CC(C)=CC[C@@H](O)C1=CC(=O)c2c(O)ccc(O)c2C1=O,inactive
11,COc1ccc2c3c1OC1C[C@@H](O)C=C[C@@]31CCN(C)C2 (stereo not given in full),inactive
12,CO[C@H]1C=CC=C(C)C(=O)NC2=CC(=O)C(NCCN(C)C)=C(C[C@@H](C)C[C@H](OC)[C@@H](O)[C@@H](C)C=C(C)[C@@H]1OC(N)=O)C2=O,inactive
13,O=c1c(-c2ccc(O)cc2)coc2cc(O[C@@H]3O[C@H](CO)[C@H](O)[C@H](O)[C@H]3O)ccc12,inactive
14,NC(=O)NN=Cc1ccc([N+](=O)[O-])o1,inactive
15,Clc1cc(Cl)cc(CNc2ncncc2-c2ccc3c(c2)OCO3)c1,inactive
16,O=C1NC(=O)C(=Cc2cccc(C(F)(F)F)c2)S1,inactive
17,COc1cc(O)c2c(c1)C(=O)c1cc(C)cc(O)c1C2=O,inactive
18,NC1CCC(Nc2nc(Nc3ccc(C(=O)N4CCCCC4)cc3)c3ncn(-c4cccc(F)c4)c3n2)CC1 (stereo not given),inactive
19,CC(=O)N(C)C1(c2ccccc2)CCN(CCC[C@]2(c3ccc(Cl)c(Cl)c3)CCCN(C(=O)c3ccccc3)C2)CC1,inactive

row,SMILES,Potency
1,CC(=NNC(=S)N1CCC1)c1ccccn1,inactive
2,CCOC(=O)O[C@]1(C(=O)OCCl)CC[C@@H]2[C@H]3CCC4=CC(=O)C=C[C@]4(C)[C@@H]3[C@@H](O)C[C@@]21C,inactive
3,COCCCCC(=NOCCN)c1ccc(C(F)(F)F)cc1,inactive
4,C[N+]1(C)[C@@H]2CC(OC(=O)[C@H](CO)c3ccccc3)C[C@H]1[C@H]1O[C@@H]12 (stereo not given in full),inactive
5,N#CC(=C(N)Sc1ccccc1N)C(C#N)=C(N)Sc1ccccc1N,inactive
6,CO[C@H]1C(=O)[C@]2(C)[C@@H](OC)C[C@H]3OC[C@@]3(OC(C)=O)[C@H]2[C@H](OC(=O)c2ccccc2)[C@]2(O)C[C@H](OC(=O)[C@H](O)[C@@H](NC(=O)OC(C)(C)C)c3ccccc3)C(C)=C1C2(C)C,inactive
7,CC1(C)S[C@H]2[C@H](NC(=O)[C@@H](N)c3ccc(O)cc3)C(=O)N2[C@@H]1C(=O)O,inactive
8,Cc1[nH]c(C=C2C(=O)Nc3ccc(S(=O)(=O)Cc4c(Cl)cccc4Cl)cc32)c(C)c1C(=O)N1CCC[C@H]1CN1CCCC1,inactive
9,CC(C)C(=O)Oc1ccc(CO)cc1[C@H](CCN(C(C)C)C(C)C)c1ccccc1,inactive
10,CC1(C)O[C@H]2C[C@@H]3[C@H]4CCC5=CC(=O)C=C[C@]5(C)[C@@]4(F)[C@@H](O)C[C@]3(C)[C@]2(C(=O)CO)O1,inactive
11,CC[C@@]1(O)C[C@H](O[C@H]2C[C@H](N(C)C)[C@H](O[C@H]3C[C@H](O)[C@H](O[C@H]4CCC(=O)[C@H](C)O4)[C@H](C)O3)[C@H](C)O2)c2c(cc3c(c2O)C(=O)c2c(O)cccc2C3=O)[C@@H]1C(=O)OC,inactive
12,NC1=N[C@@]2(c3cc(NC(=O)c4ccc(F)cn4)ccc3F)COC[C@@H]2CS1,inactive
13,O=C(OCC#CCSc1nnc(-c2cccc3ccccc23)o1)c1cc2ccccc2s1,inactive
14,CC=CCC=CCCC(=O)[C@H]1O[C@@H]1C(N)=O,inactive
15,Cc1ccccc1C(C(=O)NC1CCCCC1)N(C(=O)Cn1ccnc1C)c1cccc(F)c1 (stereo not given),inactive
16,CN1[C@@H]2CCC[C@@H]1CC(NC(=O)c1nn(C)c3ccccc13)C2 (stereo not given in full),inactive
17,CNC1CCC(N(Cc2cccc(-c3ccncc3)c2)C(=O)c2sc3c(F)ccc(F)c3c2Cl)CC1 (stereo not given),inactive
18,CO[C@H]1C[C@@H]2CC[C@@H](C)[C@@](O)(O2)C(=O)C(=O)N2CCCC[C@@H]2C(=O)O[C@H]([C@@H](C)C[C@@H]2CC[C@H](O)[C@H](OC)C2)CC(=O)[C@H](C)C=C(C)[C@@H](O)[C@@H](OC)C(=O)[C@H](C)C[C@H](C)C=CC=CC=C1C,inactive
